SMILES strings stand for the structures. Records with an inconclusive call do not appear. A number with no mark means an inactive call. The call rests on the fitted dose curve; in most records, active means well fitted inhibition curve with a large enough effect; inconclusive means small, poorly fitted or top-dose-only effect; inactive means flat fitted curve, though single readings scatter.
On the % scale 0 is the no-effect control and ±100 the full control effect.

Sequence of Calcium and integrin-binding protein 1 (Homo sapiens) (Q99828 whole entry, looked up): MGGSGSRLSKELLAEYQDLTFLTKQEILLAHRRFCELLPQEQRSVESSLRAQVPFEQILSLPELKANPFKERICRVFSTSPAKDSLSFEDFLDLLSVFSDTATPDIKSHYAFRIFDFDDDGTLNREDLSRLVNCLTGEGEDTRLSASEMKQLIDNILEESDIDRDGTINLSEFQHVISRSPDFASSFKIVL

The target of this assay is Calcium and integrin-binding protein 1 (Homo sapiens) (UniProt Q99828). Nature of the assay: Primary qHTS for Identification of Calcium Integrin Binding Protein 1 (CIB1) Competitor (AID 1508620).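 Further: GST tagged CIB1 binding a fluorescein labelled alphaIIb integrin peptide tracer; top concentration of the series differs between compounds.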 The settings on record: CIB1-GST / FITC-alphaIIb peptide fluorescence polarization; series mostly up to 114 µM; activity change, negative = inhibition: at the top concentration. The method, boiled down:
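CIB1-GST (1 uM final) and compound incubated 15 min at room temperature before adding FITC-alphaIIb peptide tracer (100 nM final). Competition for binding read by fluorescence polarization (ex 480, em 540) after another 15 min at room temperature.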
For orientation: qHTS replaces the single test concentration by a dilution series.
For `Cc1nc(C#Cc2ccnc(Cl)c2)c(C)n1-c1ccc(F)cc1`, the “activity change, negative = inhibition” value was 5.98%. Under `CCCCOc1ccc(S(=O)(=O)n2c(C)nc3ccccc32)cc1` stands -1.67% [at 57.7 µM]; under `CNC(=O)c1cc(Oc2ccc(NC(=O)c3cccc(C(F)(F)F)c3)cc2)ccn1`, 4.8%; under `CC(=O)OC1CC(O)(C(C)C)C2C(OC(=O)c3ccc(O)cc3)C=C(C)C(=O)CC12C` (centres undefined), 0.284% [at 57.7 µM]. Under `CCCc1cc(C)n(C)c(=O)c1CN(C)C(=O)c1cc(-c2ccc(N3CCN(C(C)C)CC3)nc2)cc2c1cnn2C(C)C` stands 0.171%.

Take `O=C(Nc1ccc(-c2ccnc(Nc3ccc(N4CCOCC4)cc3)n2)cc1)C1CCCN1` (centres undefined): the “activity change, negative = inhibition” value was -1.78%. Turning to `CCN1C(C)(C)CC(Oc2ccc(C(=O)Nc3ccc(NC(=O)Nc4cc(C(C)(C)C)on4)cc3)nc2)CC1(C)C`, the “activity change, negative = inhibition” value is -0.208%. For the compound `CC(C)c1cccc(C(C)C)c1NC(=O)Nc1ccc(Sc2ccc([N+](=O)[O-])cc2)cc1`, the “activity change, negative = inhibition” value is 2.54%. Under `COc1cc(-n2cnc3cc(-c4ccc(Cl)cc4)sc3c2=O)ccc1OCCN1CCCC1` stands 5.32%; under `C=C1C(=O)OC2/C=C(/C)C3=CC(=O)C(C)(CC(OC(=O)/C(C)=C/COC(C)=O)C12)O3` (centres undefined), -8.21% [at 57.7 µM]; under `CCC(C)/C=C(C)/C=C/C1=CC2=CC(=O)C3(C)OC(C)(O)C(C(=O)OC)C3C2=CO1` (centres undefined), -6.08% [at 57.7 µM]. With `Fc1ccc(-n2cc(CCCCN3CCC4(CC3)OCc3ccccc34)c3ccccc32)cc1`, the “activity change, negative = inhibition” value is 4.88%. For the compound `CN1CCN(S(=O)(=O)c2ccc(-c3cnc(N)c(C(=O)Nc4cccnc4)n3)cc2)CC1`, the “activity change, negative = inhibition” value was -2.16% [at 57.7 µM].

Turning to `CNc1cccc(CCOc2ccc3c(c2)CN(CC(F)(F)F)C(=O)[C@H](CC(=O)O)C3)n1`, the “activity change, negative = inhibition” value was -1.34%. The figure for `COC(=O)c1ccc2c(c1)nc(NC(=O)c1ccccc1)n2CCCc1ccccc1` is 5.5%; for `CNC(=O)c1ccc2c(c1)CCO[C@H]2CCN1CCN(c2ccc(OC)cc2)CC1` it is 4.83%; for `C=C[C@@]1(C)C=C2C(=O)C(O)=C3[C@](C)(C(=O)O)CC[C@@H]4C[C@]34[C@]2(O)C(=O)C1` it is -10.9% [at 57.7 µM]. Regarding `Cc1cc(-c2nc3cc(F)ccc3s2)ccc1NC(=O)[C@@H](N)CCCCN`, the “activity change, negative = inhibition” value was 0.145%. Regarding `O=C1COc2nccc(-c3ccccc3F)c2CN1Cc1cc(C(F)(F)F)cc(C(F)(F)F)c1`, the “activity change, negative = inhibition” value was 1.74%. For `C=C1/C(=C/C=C2\CCC[C@]3(C)[C@@H]([C@H](C)/C=C/[C@H](O)C4CC4)CC[C@@H]23)C[C@@H](O)C[C@@H]1O`, the “activity change, negative = inhibition” value was 0.681%. Regarding `Nc1nc(NC2CC2)cc(-c2cccc(Cl)c2Cl)n1`, the “activity change, negative = inhibition” value was -10.3%. The figure for `C[C@@H]1O[C@@H](O[C@H]2[C@H](O[C@H]3CC[C@@]4(C)C(CC[C@]5(C)C4C=C[C@]46OC[C@@]7(CCC(C)(C)C[C@H]74)[C@@H](O[C@@H]4O[C@@H](C)[C@H](O)[C@@H](O)[C@H]4O)C[C@]65C)[C@]3(C)CO)O[C@H](CO)[C@@H](O)[C@@H]2O[C@@H]2O[C@H](CO)[C@@H](O)[C@H](O)[C@H]2O)[C@H](O)[C@H](O)[C@H]1O` (some centres undefined) is 3% [at 30.2 µM].

`O=C(Nc1ccc(-c2ccc(Cl)c(Cl)c2)cc1)C1=C(O)c2ccccc2S(=O)(=O)N1`: the “activity change, negative = inhibition” value was -2.79%. The figure for `CS/C=C/C(=O)O[C@@H]1CCC2=CC(=O)C(=C(C)C)C[C@]2(C)[C@H]1C` is -7.91% [at 57.7 µM]; for `C=C(C(=O)O[C@H]1C/C(C)=C/CC/C(CO)=C/[C@H]2OC(=O)C(=C)[C@H]12)C(O)CO` (some centres undefined) it is -17.1% [at 57.7 µM]; for `C=C1C(=O)OC2/C=C(\COC(C)=O)CC/C=C(\C=O)CC(OC(=O)CC(C)C)C12` (centres undefined) it is 0.72% [at 57.7 µM]. Take `O=C(Nc1ccc(C(O)(C(F)(F)F)C(F)(F)F)cc1)c1ccc(C(F)(F)F)cc1`: the “activity change, negative = inhibition” value was 5.18%. On to `C[C@@H](NC(=O)c1ccc(C#Cc2cccc(F)c2)cn1)C(C)(C)O`, for which the “activity change, negative = inhibition” value is 2.65%. `COc1cc2ncnc(Nc3cccc(I)c3)c2cc1OC`: the “activity change, negative = inhibition” value was -2.81%.

As to `CCC(CC)C(c1ccc(Nc2nc3ccccc3s2)cc1)n1cncn1` (centres undefined), the “activity change, negative = inhibition” value was 2.02%. Regarding `N#Cc1ccc(COc2ccc(-c3cccc4nc(NC(=O)C5CC5)nn34)cc2)cn1`, the “activity change, negative = inhibition” value was 1.74%. Turning to `CC(=O)OC1[C@H]2[C@@H](C[C@@H](C)[C@@H]3C=CC(=O)[C@@]13C)OC(=O)[C@@H]2C` (some centres undefined), the “activity change, negative = inhibition” value is -2.05%. For the compound `COc1cc(N2CCOCC2)ccc1NC(=O)c1csc(-c2cccnc2)n1`, the “activity change, negative = inhibition” value was -6.54%.

`CCN1CCN(Cc2ccc(C(=O)Nc3ccc(C)c(Oc4ccc5c(c4)CC(=O)N5)c3)cc2C(F)(F)F)CC1`: the “activity change, negative = inhibition” value was -16.7%.

Consider `N#Cc1cc(CN2CCC(Nc3ncnc4sc(Cl)cc34)CC2)ccc1F`, for which the “activity change, negative = inhibition” value is -0.0599%. Turning to `CC1(CO)CC2C(O)C3=C(CC(C)(O)C2C1)C(=O)OC3` (centres undefined), the “activity change, negative = inhibition” value was 3.95%.

Take `O=C(Nc1ccc(N(Cc2ccsc2)C(=O)Cn2nnc3ccccc32)cc1)C1CC1`: the “activity change, negative = inhibition” value was -5.75%.

`COc1cc2c(c(OC)c1CC=C(C)C)C[C@H](c1ccc(O)c(CC=C(C)C)c1O)CO2`: the “activity change, negative = inhibition” value is 5.63% [at 57.7 µM]. Regarding `CC1=C(c2ccc(NC(=O)c3c(F)cccc3F)cc2)CN(c2nccs2)CC1`, the “activity change, negative = inhibition” value was 9.74%.

The record behind these values is PubChem BioAssay (NCATS).
